# Screening data from PubChem.
# DAGLB inhibitor: diacylglycerol lipase beta (human) inhibition; Q8NCG7; HEK293T DAGLB membrane lysate, EnzChek fluorogenic substrate; inhibition, % at 5.17 µM; hit rate 0.059% among 340,000; AID 504411; in the data active = inhibition above about 34%;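 note: 0% = enzyme with vehicle and 100% = wells lacking enzyme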
# MIN6 prolif: inducers of beta-cell replication in MIN6 cells. proliferation, % at 10 µM. MIN6 cells proliferation, ATPlite luminescence, 48 h; cells starved in 0.2% serum; 100% = growth in 10% serum. AID 2380. hit rate 0.29% among 330,000;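 active = compounds whose signal lies at least 3.5 SD above the mean of all wells on their plate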;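 note: 0% = DMSO-treated cells in low-serum medium and 100% = 10% serum control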
# V-ATPase pHluor: alters yeast V-ATPase proton transport. hit rate 0.37% among 350,000. response, % at 10 µM. S. cerevisiae, pHLuorin cytosolic pH fluorescence; in the data active = response mostly above about 7.3%, no sharp cut-off; inactive = mostly below about 5.4%; note: actives read high
# Rtt109 HAT inh: C. albicans Rtt109 histone acetyltransferase inhibition; Q5AAJ8; purified Rtt109/Vps75, ThioGlo CoA-SH fluorescence, 4 h; inhibition, % at 34.9 µM; hit rate 0.16% among 330,000; AID 540336;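 active = inhibition of at least 50% in every replicate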
# Target sequence (Q5AAJ8 whole entry, looked up): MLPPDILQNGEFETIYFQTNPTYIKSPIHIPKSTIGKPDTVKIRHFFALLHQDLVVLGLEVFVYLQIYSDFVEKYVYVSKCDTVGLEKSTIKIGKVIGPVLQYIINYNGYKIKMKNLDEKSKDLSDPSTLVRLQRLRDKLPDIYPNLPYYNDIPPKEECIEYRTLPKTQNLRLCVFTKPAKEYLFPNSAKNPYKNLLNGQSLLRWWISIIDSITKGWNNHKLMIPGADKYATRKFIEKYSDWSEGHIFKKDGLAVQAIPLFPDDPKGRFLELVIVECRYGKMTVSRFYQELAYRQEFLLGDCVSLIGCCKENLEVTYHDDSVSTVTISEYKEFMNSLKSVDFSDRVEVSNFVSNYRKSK
# HDAC3 inh: inhibitors of human histone deacetylase 3 | inhibition, % at 8.3 µM | O15379 | hit rate 0.15% among 320,000 | recombinant HDAC3, fluorogenic peptide/trypsin coupled, fluorescence; in the data active = inhibition above about 26%, passing the limit was not always enough
# * hit, by the source's call; / = not tested or not shown; ! = repeats disagree. In the library only some 0.96% were active in any assay of this set; here they are far more common.
SMILES,DAGLB inhibitor,MIN6 prolif,V-ATPase pHluor,Rtt109 HAT inh,HDAC3 inh
Cc1ccc(S(=O)(=O)N(C)C)cc1NC(=O)COC(=O)Cc1n[nH]c(=O)c2ccccc12,0.6,0.7,2.2,-3.2,-9.0
CCCC(=O)Nc1sc(C)c(C)c1C#N,-3.8,-2.7,2.1,-2.1,1.8
CN(C1CCCCC1)S(=O)(=O)c1ccc(-c2ccccn2)s1,/,-0.9,1.0,/,3.8
O=c1[nH][nH]c(=S)n1C1CCCCC1,/,-1.2,/,/,32.1*
CCOC(=O)N1CCN(C(=O)CN2C(=O)COc3ccc(S(=O)(=O)N4CCOCC4)cc32)CC1,4.7,-5.1,-3.8,10.0,/
C[C@]12CC[C@@H]3c4cc(O)c(O)cc4CC[C@H]3[C@@H]1CC[C@@H]2O,3.0,-7.7,3.7,122.5*,-3.2
Nc1c(C(O)(C(F)(F)F)C(F)(F)F)cc(C(O)(C(F)(F)F)C(F)(F)F)c2ccccc12,-3.4,-3.5,2.3,1.4,32.6*
CS(=O)(=O)N(CC(=O)N1CCCC1)C1CCCCC1,0.7,/,-1.4,/,/
COc1ccccc1N(CC(O)CN1CCCC1)S(=O)(=O)c1ccccc1 (stereo not given),2.0,0.0,-1.7,7.2,-2.7
COc1ccc(/C=C/C(=O)OCC(=O)NCc2ccccc2)cc1OC,-2.4,-0.7,-3.6,11.6,6.1
CS(=O)(=O)Nc1nnc(CCc2ccccc2)s1,1.4,-1.7,0.6,3.4,1.3
COc1ccc(C(=O)O/N=C(/c2ccccc2)c2ccncc2)cc1OC,-5.1,3.1,-0.6,-10.3,4.7
CCC(C)N1CC(O)=C(c2nc3ccccc3[nH]2)C1=N (stereo not given),0.7,-2.4,-1.1,3.0,2.3
COc1cc(NC(=O)C(Cc2ccccc2)n2cccc2)cc(OC)c1 (stereo not given),-4.6,-2.4,2.1,51.9*,-6.4
CCCCCCCCCCC[N+](C)(C)CC/C=C1/c2ccccc2Sc2ccc(Cl)cc21,9.6,-5.2,10.4,-4.6,32.4*
COC(=O)c1cc2nc(-c3ccc(C)cc3)cc(C(F)(F)F)n2n1,-1.5,-3.5,-3.2,/,/
O=C(C1CCN(S(=O)(=O)c2cccc3nonc23)CC1)N1CCCCC1,-0.3,0.0,4.2,-8.1,-4.4
CCN1/C(=C/C=C/C=C/c2sc3ccccc3[n+]2CC)Sc2ccccc21,/,-8.2,/,/,36.0*
CC1CCN(c2nc(CN3CCCCC3)nc3scc(-c4ccccc4)c23)CC1,-5.8,-5.3,-0.5,61.0*,8.2
Cc1cc(N2CCOCC2)nc(-c2ccccc2O)n1,-4.7,2.0,60.1*,-4.0,1.1
O=C1Cc2ccccc2C(c2c(Cl)cccc2Cl)N1 (stereo not given),-0.9,-1.6,-0.2,4.8,-1.1
C[C@H](CO)N1C[C@H](C)[C@@H](CN(C)Cc2ccncc2)Oc2ccc(NC(=O)CCCCCC(=O)Nc3ccccc3N)cc2C1=O,-0.4,0.4,-0.3,-1.6,89.9*
Nc1c(Br)c(=O)[nH]c(=O)n1-c1ccccc1,-0.8,0.4,2.6,-5.4,3.9
COc1cccc(NC(=O)Cc2nnc(SCC(=O)c3ccccc3)n2C)c1,-1.6,/,2.9,-4.1,/
C[C@H](CO)N1C[C@H](C)[C@@H](CN(C)Cc2ccncc2)Oc2ccc(NC(=O)Cn3cnnn3)cc2C1=O,-3.5,-2.7,-2.9,15.6,-1.5
SMILES,DAGLB inhibitor,MIN6 prolif,V-ATPase pHluor,Rtt109 HAT inh,HDAC3 inh
CCn1c(=O)c([N+](=O)[O-])c(NCCc2ccccc2)c2ccccc21,-2.3,0.0,8.5*,-11.1,3.8
CC(=O)Nc1ccc(OC(=O)c2ccco2)cc1,2.3,-1.0,-0.8,0.4,5.8
O=S(=O)(c1ccc(NC(=S)Nc2ccccc2)cc1)N1CCOCC1,1.5,-1.9,-1.3,-1.9,-1.2
CCOC(=O)C1C(=O)NC(N2CCCCC2)=NC1c1ccco1 (stereo not given),-3.5,1.9,14.9*,2.3,-2.9
CCOC(=O)N1CCC(NC(=O)C2CCC(Cn3c(=O)[nH]c4ccccc4c3=O)CC2)CC1 (stereo not given),-3.9,-3.7,0.4,-7.3,-5.9
Cc1[nH]c(C)c(S(=O)(=O)N(C)Cc2ccccc2)c1C(=O)N1CCCC1,2.2,-0.8,-1.8,5.1,-2.7
O=c1[nH]n(-c2ccc(Cl)cc2)c2ncccc12,6.1,-2.5,1.4,-0.6,-8.7
CCN1C(=O)C(CC(=O)Nc2ccc(OC)cc2)N(CCc2ccc(F)cc2)C1=S (stereo not given),-5.0,-6.6,5.8,4.8,-0.5
Cc1cc(C(=O)Nc2ccncc2)c(C)o1,-4.6,/,-7.7,50.6*,/
O=c1[nH]c2ccccc2c(O)c1O,-1.1,-5.9,0.0,175.7*,3.2
CC(=O)N1CCN(C(=O)c2cc3c(s2)CCCC3)CC1,0.5,/,17.8*,3.3,/
CCN(CC)S(=O)(=O)c1ccc(NC(=O)c2ccc(Sc3nncn3C)c([N+](=O)[O-])c2)cc1,0.2,0.0,3.4,16.4,3.2
COc1c(C)cc(C(=O)C2CCCN(C(=O)c3cc4nc(C)cc(C)n4n3)C2)cc1C (stereo not given),-0.6,1.2,-2.8,0.4,-6.0
COc1ccc(C(=O)O/N=C(/c2ccccc2)c2ccncc2)cc1,-6.7,3.1,0.3,4.1,44.4*
Cn1c(SCCN2CCCCC2)nnc1-c1ccccc1Br,0.7,-2.2,3.5,-4.7,-13.8
CN1CCc2cccc3c2[C@H]1Cc1ccc(O)c(O)c1-3,1.9,-5.6,0.6,100.3*!,1.0
COc1cc(C(=O)OCC(=O)NCC2CCCCC2)ccc1OCC(C)C,-1.9,-1.3,1.6,1.5,14.0
CCN(CC(=O)NCc1cccs1)C(=O)C1CC(=O)N(c2ccc(OC)cc2OC)C1 (stereo not given),1.2,-2.5,0.7,-11.3,0.5
CC(C)(C)OC(=O)NCCCCCNC(=O)c1[nH]cnc1C(=O)N[C@@H](Cc1ccccc1)C(=O)OC(C)(C)C,-0.7,-5.7,-10.2,14.0,27.7*
CCOC(=O)c1c(C)[nH]c(/C(C)=N/O)c1C,1.5,-0.5,2.5,-4.7,-0.6
COc1ccc(C(CNC(=O)COc2ccc(-c3ccccc3)cc2)N2CCOCC2)cc1 (stereo not given),-0.9,-4.6,-1.2,-5.1,-4.5
O=C(OCN1C(=O)c2ccccc2C1=O)c1cccs1,0.0,0.6,0.4,-1.9,4.3
CCOC(=O)c1ccc(N2C(=O)c3n[nH]c(C)c3C2c2ccc(OC)cc2)cc1 (stereo not given),1.9,-0.1,3.5,76.6*,9.4
O=C(CSc1ccccc1)Nc1nc2ccccc2[nH]1,0.6,-3.6,31.5*,-2.8,-1.2
CCOc1ccc2cc(C#N)c(SCC(=O)N3CCOCC3)nc2c1,-2.4,-1.7,-5.5,2.5,-15.1
COc1cc(NC(=O)CCC(=O)O)nc(OC)n1,-4.4,0.1,-0.7,-0.1,-0.5
Cc1cc(C(=O)Nc2cccc(S(=O)(=O)N3CCCC3)c2)c2ccccc2n1,-0.9,-1.7,-1.8,-2.3,/
Cc1c(C)c2ccc(OCC(=O)NCCc3c[nH]c4ccccc34)c(C)c2oc1=O,-1.2,-1.6,-2.4,-0.9,3.1
